Only some compounds are listed: those with a hit (about 2.8% of all), similar ones and a draw of the others.
IP6K1 inhibitor – inhibitors of human IP6K1 | activity change, % (series mostly up to about 58 µM) | Q92551 | AID 1645851 | IP6K1 kinase, ADP-Glo luminescence, 2 h; hits give low values | 0.81% of 140,000 active; in the data active means activity change below about -25%
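ADP-Glo luminescence measures ADP made by human IP6K1 during a 2 h RT reaction with ATP/IP6 (mix at 1.3 mM/130 uM); top library doses 57.5 and 19.1 uM final.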
KDM5B inh – inhibitors of human KDM5B histone demethylase; KDM5B demethylase, FDH-coupled NADH fluorescence (FDH is formaldehyde dehydrogenase); Potency, µM (highest dose often 57.7 µM), most hits filed as inhibitors; 2.6% of 220,000 active; further: nearly all actives have a fitted effect of over 70% in size
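Inhibition is measured as reduced NADH fluorescence generation from FDH coupling to formaldehyde release. Truncated KDM5BΔAP at 200 nM final acts on H3K4me3 peptide (12.5 µM in substrate mix) in pH 7.5 HEPES buffer with Tween-20, 30 min, room temperature.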
SNCA viab count – cell viability loss counter-screen; HEK-293-SNCA-luc viability, GF-AFC fluorescence, 24 h; Potency, µM (top dose mostly 57.1 µM), hits mostly cytotoxic; 0.12% of 150,000 active; further: nearly all actives have a fitted effect of over 30% in size
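HEK-293-SNCA-luc cells (1500/well) plated 24 h, then exposed 24 h to a dilution series; GF-AFC added 30 min at 37C, fluorescence 405/540 nm; normalised to medium-only and DMSO wells, Hill fit.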
SNCA expr inh – reduces expression of the alpha-synuclein gene; HEK-293 SNCA-luciferase knock-in, luminescence, 24 h; Potency, µM (titrated, usually from 57.2 µM), usual class: inhibitors; 0.17% of 140,000 active; AID 1671194; further: nearly all actives have a fitted effect of over 45% in size
A number is an active result; – = inactive; ? = inconclusive; · = not tested or not shown; ! = a repeat was not active; [ ] = another dose, or the depositor's remark. Unless noted, the call rests on the fitted dose curve; in most records, active means well fitted curve in the direction sought with a large enough effect; inconclusive means small, poorly fitted or top-dose-only effect, or another doubt; inactive means no such curve, though single readings can be large; an effect the other way counts as inactive or inconclusive.

SMILES	IP6K1 inhibitor	KDM5B inh	SNCA viab count	SNCA expr inh
O=C1CCCCC(Cc2ccccc2)(C(=O)NCc2ccc(Cl)cc2)N1 (configuration not stated)	–	–	–	–
Cc1ccc2c(C(=O)N3CCN(C(C)C)CC3)cc(NC(=O)C(C)C)cc2n1	–	25µM	–	–
Cc1ccccc1CN1Cc2nc(-c3cccc(C(N)=O)c3)ccc2OCC1=O	–	32µM	–	–
Cc1noc(C)c1-c1cnc(Nc2ccc(F)c(Cl)c2)c2c1CCO2	–	18µM	–	–
O=C(N[C@H](c1cccs1)C1CC(O)C1)c1cccc(-n2cccn2)c1 (some centres not stated)	–	–	–	–
Cc1ccc(NC(=O)N2CCCC(c3nc(-c4cccnc4)no3)CCNC(=O)CC2)cc1C (configuration not stated)	–	–	–	–
Cc1ccc2nc(C3CCN(Cc4ccc(C#N)cc4)CC3)[nH]c(=O)c2c1	–	79.4µM!	–	–
O=C(c1cccc2[nH]ccc12)N1CC(Oc2cccc(-c3nc(-c4ccccc4)no3)c2)C1	–	25µM	–	–
CC(NC(=O)C1CCN(C(=O)c2cccc3ccccc23)CC1)c1ccccc1 (configuration not stated)	·	–	·	·
O=C(Nc1ccc2c(c1)OCO2)C1CCCN(c2cnn(Cc3ccccc3)c(=O)c2)C1 (configuration not stated)	–	?	?	–
CCOc1nccnc1NC1CCN(C(=O)c2ccc(C)s2)CC1	–	28µM	–	–
Cc1ccc(Cn2ccn(CC(=O)Nc3c(C)cc(C)cc3C)c(=O)c2=O)cc1	–	–	–	–
COc1cccc(-c2nc(-c3c(C)noc3C)cc3c2cc(C)n3C)c1OC	–	35.5µM	–	–
Cc1ccc(S(=O)(=O)N2CCCC2C(=O)N2CCC(c3ccccc3)CC2)cc1 (configuration not stated)	–	·	–	–
COc1ccc(NC(=O)c2ccc3c(c2)NC(C)(CNc2ccccc2)CO3)cc1OC (configuration not stated)	–	35.5µM	–	?
COc1cc(-c2onc(C)c2C(=O)NC2Cc3ccccc3C2)cc(OC)c1OC	–	31.6µM	–	–
O=C(Nc1cccn2nc(C3CCC3)nc12)c1ccc(F)cc1F	–	32µM	–	–
CN(CC(=O)N1CCn2nc(Cc3ccccc3)cc2C1)Cc1ccncc1	–	14.1µM	–	–
COc1cc(OC)c(C(=O)N[C@H]2COC[C@H]2Cc2cc(C)no2)cc1OC	–	20µM	–	–
c1cc(-c2cc(-c3ccncc3)c3cncn3c2)c2[nH]ccc2c1	–	–	–	?
Cc1nc2c(cnn2C(C)C)cc1C(=O)N(C)Cc1ccc(F)cc1	·	–	·	·
COc1ccc(N(Cc2cccs2)C(=O)c2ccc(OC)c(Cl)c2)cc1	–	?	–	–
COc1ccccc1-c1[nH]nc2ncc(-c3cccc(O)c3)nc12	–	35µM	–	–
COc1cc(F)ccc1-c1ccc2c(n1)c(=O)ncn2Cc1ccccc1	–	35µM	–	–
CCCCOc1ccc(S(=O)(=O)n2nc(C)c(S(=O)(=O)N3CCCCCC3)c2C)cc1	–	?	–	–
SMILES	IP6K1 inhibitor	KDM5B inh	SNCA viab count	SNCA expr inh
OC1(c2ccccn2)COc2ccccc2O1 (configuration not stated)	·	–	·	·
CCOCCCNC(=O)C(c1ccc(OC)cc1)N(Cc1cccs1)C(=O)c1ccccc1O (configuration not stated)	–	–	–	–
CC(C)CNC(=O)c1cc(-c2ccccc2F)cc2c1OCCN2Cc1cccnc1	–	32µM	?	?
Cc1nn(CC(=O)O)c(=O)c2nc(-c3ccccc3)sc12	–	32µM	–	–
O=c1c2c(n(Cc3cccnc3)n1-c1ccccc1)CN(Cc1ccccc1Cl)CC2	–	?	?	?
Cc1oc(-c2cccs2)nc1CN1CCCC(c2ccn[nH]2)C1 (configuration not stated)	–	28µM	–	–
CCn1ccnc1CN1CCCC12CCN(c1ccc(C(F)(F)F)cn1)CC2	–	20µM	–	–
COc1ccccc1-c1cc2c(ccn2C)c(C(=O)NCc2cccnc2)n1	–	–	–	–
COc1ccc(CN(C)Cc2cccn2C)cc1	–	–	?	–
Cc1ccc(/C=C/c2nc3ccccc3n2S(=O)(=O)c2cccc(Cl)c2)cc1	-51	?	–	?
O=C(NCc1cccnc1)c1cccnc1N1CC2CC(C1)[C@H]1CCCC(=O)N1C2 (some centres not stated)	–	28.2µM	–	–
CN(C)Cc1nnc(C2CCN(C(=O)c3n[nH]c(=O)c4ccccc34)CC2)n1C	–	–	–	–
CCC(=O)Nc1ccc(-c2c(-c3ccc(C)cc3)nn(-c3ccc(F)cc3)c2OC(C)=O)cc1	–	?	–	–
O=C1NCC2(CCCN(C(=O)c3cnc4c(O)cccn4c3=O)C2)O1 (configuration not stated)	–	31.6µM	–	–
CC1(C(=O)NC2CCOCC2)CN(Cc2ccccc2)Cc2ccc(Nc3ccccc3)nc21 (configuration not stated)	–	28.2µM	?	–
CCc1ccccc1NC(=O)Cn1ccn2nc3c(c2c1=O)CCCC3	–	35µM	–	–
O=C(NCc1nnc2ccc(-c3ccccc3)nn12)c1ccc(Cl)s1	–	22.4µM	–	–
CN(C)C(=O)c1ccc2c(c1)N(C)C(CC(=O)NC(C)(C)c1ccccc1)CO2 (configuration not stated)	–	–	–	?
CCN(c1ccc2c(c1)OCO2)C1CN(C(=O)OC(C)(C)C)C1	–	89µM	–	–
CCN(CC)C(=O)c1c(C)sc2ccn(Cc3ccc(F)cc3)c(=O)c12	–	25.1µM	–	–
CC(=O)N1CCc2c(sc3c2c(=O)n(-c2ccccc2)c(=O)n3CC(=O)Nc2cc(C)cc(C)c2)C1	–	–	–	–
c1ccc(-c2ccnc(NCC(c3ccncc3)N3CCOCC3)n2)nc1 (configuration not stated)	–	–	–	–
c1csc(-c2nc3nccc(-c4ccncc4)n3n2)c1	–	28µM	–	–
Cc1ccc(NC(=O)c2nccnc2-c2nc3ccccc3s2)cc1Cl	·	–	·	·
COc1ccc(C(=O)N2CCN(c3nc4c(OC)cccc4s3)CC2)cc1OC	–	–	–	–
SMILES	IP6K1 inhibitor	KDM5B inh	SNCA viab count	SNCA expr inh
CC(C)c1noc(-c2cn(C3CCN(C(=O)c4ccc(F)cc4Cl)C3)nn2)n1 (configuration not stated)	–	–	–	–
COc1ccc2c(c1)CCCC2=O	–	·	–	–
CCOC(=O)c1cnn2c(C(F)(F)F)cc(-c3ccc(Br)cc3)nc12	–	–	–	–
Cc1cccc(NC(=O)N2CCN3CCCCC3C2)c1C (configuration not stated)	–	–	–	–
CC(C)CN1CC(COc2cccc(C(F)(F)F)c2)Oc2ccnc(-c3ccc(OCC(=O)O)cc3)c2C1=O (configuration not stated)	–	·	–	–
COC(=O)COc1ccc(-c2nnc(Nc3ccc(O)cc3)c3ccccc23)cc1	–	?	?	28µM
O=C1NCCCc2[nH]c(-c3cnn(-c4cccc(F)c4)c3)nc21	–	28.2µM	–	–
C[C@@H]1CN(C(=O)c2ccc3c(c2)CCC3)C[C@]1(C)O	–	–	–	–
COCCCNc1nc2c(S(=O)(=O)c3ccc(C)cc3)nnn2c2ccccc12	–	79µM	–	?
c1ccc(Nc2cc3c(cn2)NCCN(Cc2ccccn2)C3)cc1	–	35.5µM	–	–
O=c1cc(-c2ccccn2)oc2c(NC3CCOCC3)nccc12	–	31.6µM	–	–
COc1cccc([S+](=O)([O-])NC[C@@H]2CC[C@H]3C[C@@H]2C3(C)C)c1	–	–	?	7.08µM
